Screen size: about 360,000 compounds; about 2,900 (0.81%) were called active.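 How the source made its calls: active means inhibition above the mean inhibition across every tested compound plus 3 SD (cut at about 22% in these data); inactive means the rest.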 What follows is part of a selection rich in actives, with near analogues and random picks from the rest.
Each molecule was assayed against Perilipin-5 (Homo sapiens) + 1-acylglycerol-3-phosphate O-acyltransferase ABHD5 (Homo sapiens) (UniProt Q00G26+Q8WTS1) (assay: ABHD5-PLIN5 interaction inhibitors, primary screen, cell lysate, split luciferase complementation, luminescence (AID 602281;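 further: 0% = DMSO only wells and the 100% control is not disclosed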)). Conditions: Split G. princeps luciferase complementation, 4 h, at 4 µM, stronger effect = higher value.
Chain of Perilipin-5 (Homo sapiens) + 1-acylglycerol-3-phosphate O-acyltransferase ABHD5 (Homo sapiens) (Q00G26 whole entry, looked up): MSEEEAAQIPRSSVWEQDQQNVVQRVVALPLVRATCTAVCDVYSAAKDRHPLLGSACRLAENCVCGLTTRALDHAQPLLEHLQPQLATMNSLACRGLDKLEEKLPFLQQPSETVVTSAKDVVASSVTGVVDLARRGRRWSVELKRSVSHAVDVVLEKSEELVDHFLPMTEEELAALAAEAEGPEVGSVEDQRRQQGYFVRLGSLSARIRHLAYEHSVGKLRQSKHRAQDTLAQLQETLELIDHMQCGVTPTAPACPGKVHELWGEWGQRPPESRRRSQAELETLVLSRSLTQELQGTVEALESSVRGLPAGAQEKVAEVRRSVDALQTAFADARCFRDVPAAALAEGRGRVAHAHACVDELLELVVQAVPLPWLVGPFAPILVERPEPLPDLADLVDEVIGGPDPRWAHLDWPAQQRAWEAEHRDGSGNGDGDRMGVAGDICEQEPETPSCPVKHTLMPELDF
Chain of Perilipin-5 (Homo sapiens) + 1-acylglycerol-3-phosphate O-acyltransferase ABHD5 (Homo sapiens) (Q8WTS1 whole entry, looked up): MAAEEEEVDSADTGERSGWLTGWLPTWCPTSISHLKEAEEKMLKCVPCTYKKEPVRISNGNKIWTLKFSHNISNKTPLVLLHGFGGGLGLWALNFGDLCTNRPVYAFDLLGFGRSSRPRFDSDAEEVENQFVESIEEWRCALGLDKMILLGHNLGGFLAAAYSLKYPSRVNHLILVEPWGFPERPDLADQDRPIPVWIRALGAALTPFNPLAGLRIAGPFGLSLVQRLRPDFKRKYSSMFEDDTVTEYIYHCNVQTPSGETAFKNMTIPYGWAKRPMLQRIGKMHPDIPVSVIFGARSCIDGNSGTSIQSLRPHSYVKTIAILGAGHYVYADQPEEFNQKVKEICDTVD
With `Cc1cccc(NC(=O)c2cccc(C(=O)Nc3cccc(C)c3C)n2)c1C` the inhibition was -2.21% (inactive). With `COc1ccccc1CNC(=O)Cn1cc2c(n1)CCCC2` the inhibition was 8.04% (inactive). For `Clc1cccc(Cc2c(-c3cccc(Cl)c3)nc3ccc(Cl)cn23)c1`, the inhibition was -8.19% (inactive). For `O=C(Cc1ccccn1)c1ccc(O)cc1O`, the inhibition was -1.78% (inactive). In the case of `Oc1c(CN2CCOCC2)ccc(CN2CCOCC2)c1O`, the inhibition is reported as -0.13% (inactive). In the case of `CCS(=O)(=O)Nc1ccc(C2=NN(S(=O)(=O)c3ccc(F)cc3)C(c3ccco3)C2)cc1` (centres undefined), the inhibition is reported as 29.4% (active). With `CC(=O)N1CSCC1C(=O)O` (centres undefined) the inhibition was 3.52% (inactive). With `O=C(NC1CCN(S(=O)(=O)c2ccc(F)cc2)CC1)c1ccccc1` the inhibition was 4.55% (inactive). With `O=C(NCCN1CCN(C(=O)c2cccc([N+](=O)[O-])c2)CC1)C(=O)NCc1ccc(Cl)cc1` the inhibition was 12.1% (inactive). For `c1ccc(CCc2ccccn2)cc1`, the inhibition was -3.97% (inactive). With `O=C(NNC(=O)c1ccc(Cl)cc1Cl)c1cccs1` the inhibition was 3.54% (inactive). In the case of `CCN(CC)CCN(C(=O)c1ccc2c(c1)CCCC2)c1nc2c(OC)cccc2s1`, the inhibition is reported as 25% (active). With `COc1ccc(NC(=O)C(c2ccncc2)n2c(=O)c(-c3cc4ccccc4[nH]3)nc3ccccc32)cc1` (centres undefined) the inhibition was -4.13% (inactive). `Cc1cccc(CN2CCN(C3CN(Cc4cn(Cc5ccccc5F)nn4)S(=O)(=O)C3)CC2)c1` (centres undefined) was tested, and the inhibition was 5.46% (inactive). With `Fc1ccc(N2N=C(c3cccs3)CC2c2ccco2)c(F)c1` (centres undefined) the inhibition was -11.2% (inactive). With `CC1CC(C)CN(CC(=O)Nc2ccc(S(N)(=O)=O)cc2)C1` (centres undefined) the inhibition was -3.77% (inactive). With `Cc1ccc(S(=O)(=O)Cn2nnnc2CN2CCN(Cc3ccc4c(c3)OCO4)CC2)cc1` the inhibition was -0.76% (inactive). `COc1ccc(S(=O)(=O)N2CCCCC2)cc1NC(=O)C1CC(=O)N(c2ccc3c(c2)OCCO3)C1` (centres undefined) was tested, and the inhibition was 12.7% (inactive). For `CCCC(C(=O)OCCN(CC)CC)(c1ccccc1)c1ccccc1`, the inhibition was 6.21% (inactive). With `COc1ccc(C(=O)c2c3ccc([N+](=O)[O-])cc3[n+]([O-])n2CCCN)cc1` the inhibition was -9.06% (inactive). In the case of `Cc1cccc(NS(=O)(=O)c2ccc(C)c(C(=O)NCc3cccnc3)c2)c1`, the inhibition is reported as 3.74% (inactive). For `COc1ccccc1NC(=O)COC(=O)Cc1ccc(S(=O)(=O)N2CCCCC2)s1`, the inhibition was 0.2% (inactive). With `CSc1nnc(NC(=O)c2nc(S(=O)(=O)Cc3ccc(C)cc3)ncc2Cl)s1` the inhibition was 32.5% (active). `O=C(CNC(=O)C12CC3CC(CC(C3)C1)C2)OCC(=O)N1CCCCC1` was tested, and the inhibition was -6.36% (inactive). For `CC(=O)NC1=NN(C(C)=O)C(C)(CCS(=O)(=O)c2ccc(Cl)c(Cl)c2)S1` (centres undefined), the inhibition was 2.36% (inactive). With `CCOc1ccccc1NC(=O)CCc1nnc2ccc(NCc3ccco3)nn12` the inhibition was 16.7% (inactive). For `CCC(O)C1CCN(Cc2cn(-c3ccc(OC)cc3)nc2-c2cccc(F)c2)CC1` (centres undefined), the inhibition was 8.4% (inactive). With `CSc1nc(N(C)NC(=O)c2cccc(C)c2)c2ccccc2n1` the inhibition was -6.13% (inactive). In the case of `Cc1ccc(Cc2c(-c3ccco3)nc3ccc(Cl)cn23)cc1`, the inhibition is reported as 54.8% (active). With `Cc1ccc(S(=O)(=O)N2CCC(C(=O)N[C@@H](C)C(=O)NCCc3ccccc3)CC2)cc1` the inhibition was -6.43% (inactive). For `O=C(Cc1ccccc1Cl)N1CCOCC1`, the inhibition was 1.3% (inactive). `O=C(Cn1cc(C(=O)C2CC2)c2ccccc21)Nc1ccccc1Cl` was tested, and the inhibition was -0.4% (inactive). With `Nc1ccc2nc3c(=O)[nH]c(=S)[nH]c3nc2c1` the inhibition was 35% (active). With `O=C(c1ccc(Cl)c(S(=O)(=O)N2CCCCCC2)c1)N1CCN(c2ccc(O)cc2)CC1` the inhibition was 1.37% (inactive). `O=C(Cn1nnc(N2CCCCC2)n1)c1ccc(Cl)c(Cl)c1` was tested, and the inhibition was -2.6% (inactive). `O=C(Cn1ncc(N2CCCC2)c(Br)c1=O)c1ccc(Cl)cc1` was tested, and the inhibition was 3.08% (inactive). For `CC[C@@H](C)[C@@H]1CN([C@@H](C)CN2CCC[C@H]2CN2C(N)=NC[C@H]2C(C)C)C(=N)N1CCc1ccc(Cl)c(Cl)c1`, the inhibition was 11.4% (inactive). `Cc1ccn2c(=O)nc(SCC(=O)NCc3ccc4c(c3)OCO4)nc2c1` was tested, and the inhibition was -8.67% (inactive). For `O=C(CSc1nnc(CNC(=O)c2ccc(F)cc2)o1)Nc1ccc2c(c1)OCO2`, the inhibition was -2.58% (inactive). In the case of `Cc1cccc(C(=O)Nc2ccc(C(=O)/C=C/c3cccs3)cc2)c1`, the inhibition is reported as 12.6% (inactive). With `COc1ccc2c(c1)c(=Cc1ccc(N(C)C)cc1)c1cc(-c3ccccc3)[n+](C)n12` the inhibition was 30.2% (active). For `Cc1ccn2cc(-c3nonc3C)cc2c1`, the inhibition was -1.69% (inactive). With `Cc1cn(C)c(=O)n(C)c1=O` the inhibition was -0.3% (inactive). With `CCC(C(=O)NC(C)(C)C)n1c(-c2ccccc2)nc2ccccc21` (centres undefined) the inhibition was 9.54% (inactive). `COc1ccccc1NC(=O)CSc1nnc(Cn2nnc(-c3ccccc3)n2)n1-c1ccccc1` was tested, and the inhibition was 7.76% (inactive). With `COC(=O)c1c(C)oc2ccc(N(C(=O)Oc3ccccc3)S(=O)(=O)c3ccccc3)cc12` the inhibition was -1.45% (inactive). `CC1Cc2ccccc2N1CC(=O)Nc1ccc(S(N)(=O)=O)cc1` (centres undefined) was tested, and the inhibition was 26.1% (active). In the case of `Cc1cccc(NC(=O)c2ccc3nsnc3c2)c1C`, the inhibition is reported as 122% (active). In the case of `Cc1ccc2c(c1)N(CC(=O)N1CCCc3ccccc31)C(=O)C(C)O2` (centres undefined), the inhibition is reported as 5.29% (inactive). In the case of `CCOC(=O)C(=Cc1ccccc1OC)C(=O)OCC`, the inhibition is reported as 35.8% (active). For `Fc1cccc(Cc2c(-c3cccc(Cl)c3)nc3ccc(Br)cn23)c1`, the inhibition was -8.3% (inactive). With `CCO[C@H]1OC(C(=O)Nc2ccccc2)=C[C@@H](C2CC2)[C@@H]1CCCO` the inhibition was -3.76% (inactive). For `NC(=O)C1CCN(C(=O)CC2C(=O)NCCN2Cc2cccc(Oc3ccccc3)c2)CC1` (centres undefined), the inhibition was 4.81% (inactive). In the case of `COc1ccc(/C(O)=C2/C(=O)C(=O)N(CC3CCCO3)C2c2ccc(OC)c(OC)c2)cc1` (centres undefined), the inhibition is reported as 1.46% (inactive). With `CC1(C(=O)NCc2cccc3ccccc23)CCN1Cc1ccc(-c2ccccc2)o1` (centres undefined) the inhibition was 40.4% (active). In the case of `OCc1ccc(-c2ccccc2)c(-c2ccccc2)c1`, the inhibition is reported as -5.6% (inactive). With `COCCN1Cc2cccc(C(=O)Nc3ccccc3OC)c2C1=O` the inhibition was 2.14% (inactive). For `CCN(CCCNC(=O)CCn1c(=O)[nH]c2ccsc2c1=O)c1ccccc1`, the inhibition was -1.79% (inactive). For `COc1ccc(CNC(=O)/C(C#N)=C/c2cccc(OC)c2OC)cc1`, the inhibition was 36% (active).

Reference: PubChem BioAssay AID602281 (The Scripps Research Institute Molecular Screening Center, 2012)
